Screening results as filed in PubChem BioAssay.
FEN1 inhibitor: blocks human flap endonuclease 1; P39748; Recombinant FEN1 flap cleavage, fluorescence, 15 min; Potency, µM (doses to about 114 µM), for inactives: at the top dose activity change, negative = inhibition, hits mostly inhibitors; actives 0.35% (n = 390,000); also: nearly all actives have a fitted effect of over 65% in size
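Compounds are tested as a concentration series against 10 nM FEN1; after a 15 min room-temperature preincubation, 50 nM substrate starts cleavage, with plate reads at 0 and 15 min. Normalized responses are fitted by a Hill equation.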
RECQ1 helicase: RECQ1 (human) helicase inhibition. P46063. RECQ1 DNA unwinding, red fluorescence kinetic read. Potency, µM (series often up to 57.3 µM), without a hit: at the highest dose activity, negative = inhibition, hits mostly inhibitors. actives 0.54% (n = 240,000);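 also: plate controls were vehicle for no effect and no enzyme for full effect; nearly all actives have a fitted effect of over 30% in size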
Target sequence (P46063 whole entry, looked up): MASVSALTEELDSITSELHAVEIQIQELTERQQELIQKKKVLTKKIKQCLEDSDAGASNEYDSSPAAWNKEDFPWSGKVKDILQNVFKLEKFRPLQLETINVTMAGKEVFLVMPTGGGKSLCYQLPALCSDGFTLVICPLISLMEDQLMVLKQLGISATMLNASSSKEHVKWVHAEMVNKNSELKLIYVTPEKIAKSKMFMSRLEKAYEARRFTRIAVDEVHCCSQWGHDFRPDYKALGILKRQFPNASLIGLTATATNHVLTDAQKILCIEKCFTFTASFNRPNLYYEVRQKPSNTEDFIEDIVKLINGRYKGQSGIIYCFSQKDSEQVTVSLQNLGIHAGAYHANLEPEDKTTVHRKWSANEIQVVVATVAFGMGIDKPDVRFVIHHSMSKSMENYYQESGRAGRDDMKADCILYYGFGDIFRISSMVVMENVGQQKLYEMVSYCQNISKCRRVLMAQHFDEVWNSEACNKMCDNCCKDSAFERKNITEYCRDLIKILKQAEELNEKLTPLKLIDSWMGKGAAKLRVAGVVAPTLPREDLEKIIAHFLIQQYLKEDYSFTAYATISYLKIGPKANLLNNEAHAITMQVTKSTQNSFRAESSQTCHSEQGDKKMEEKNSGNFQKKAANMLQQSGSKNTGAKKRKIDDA
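50 nM RECQ1T1 preincubated 15 min with compound in Tris pH 8.0 buffer with MgCl2, DTT, Tween-20 and 2.5 ug/ml poly(dI-dC); started with 200 nM TAMRA/BHQ-2 forked duplex and 2 mM ATP. Unwinding read as fluorescence (525/598 nm), two reads 2 h apart.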
BLM helicase inh: blocks DNA unwinding by human BLM helicase; recombinant BLM DNA unwinding, fluorescence dequenching; Potency, µM (highest dose often 56.1 µM), for inactives: at the top dose activity change, negative = inhibition, usual class: inhibitors; actives 0.2% (n = 350,000); AID 2528;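 also: plate controls were vehicle for no effect and no enzyme for full effect; nearly all actives have a fitted effect of over 35% in size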
L3MBTL1 block: L3MBTL1 (human) inhibition; Q9Y468; AlphaScreen L3MBTL1–H3K9me1 peptide binding; Potency, µM (highest dose often 57.1 µM), without a hit: at the top dose activity, negative = inhibition, hits mostly inhibitors; actives 0.66% (n = 230,000); also: nearly all actives have a fitted effect of over 60% in size
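L3MBTL1 50 nM + b-AHA-H3(1-15)K9me1 75 nM, 30 min RT; compound added, 30 min RT; streptavidin donor/Ni-chelate acceptor beads 10 ug/mL each final, 30 min RT dark; AlphaScreen read.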
WRN inhibitor: blocks human WRN helicase; Q14191; WRN helicase unwinding, fluorescent forked duplex, kinetic; Potency, µM (series often up to 114 µM), for inactives: at the top dose activity change, negative = inhibition, hits mostly inhibitors; actives 0.46% (n = 360,000); also: nearly all actives have a fitted effect of over 55% in size
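WRN at 20 nM final was preincubated with compound for 15 min at room temperature; reaction started with 100 nM forked duplex oligonucleotide carrying fluorophore and quencher plus 2 mM ATP (final). Unwinding followed kinetically by red fluorescence (ex 525/em 598 nm).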
APEX1 inh: APE1 (human) endonuclease inhibition. recombinant APE1, TAMRA/BHQ-2 abasic DNA cleavage fluorescence. AID 2517. P27695. actives 0.35% (n = 350,000). Potency, µM (top dose mostly 65.8 µM), for the others: at the top dose activity change, negative = inhibition, usual class: inhibitors;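 also: plate controls were vehicle for no effect and reference inhibitor for full effect; nearly all actives have a fitted effect of over 55% in size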
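Kinetic fluorescence read (525 ex/598 em nm, three reads 60 s apart) of AP-site incision; signal = third minus first read. Enzyme 0.75 nM, dual-labelled THF duplex 50 nM, compound preincubation 15 min RT.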
* hit, by the source's call; i = inactive; ? = inconclusive; · = no result given; ! = a repeat was not active; [ ] = another dose, or the depositor's remark. This is a sample that favours compounds with a hit; in the whole collection about 1% have one here. Calls follow the shape of the dose curve; as a rule, active = well fitted curve in the direction sought with a large enough effect; inconclusive = small, poorly fitted or top-dose-only effect, or another doubt; inactive = no such curve, though single readings can be large; an effect the other way counts as inactive or inconclusive. Unless noted, % is scaled to controls: 0 for no effect and ±100 for the full control effect; potency is read from the fitted curve at half-maximal effect.

SMILES	FEN1 inhibitor	RECQ1 helicase	BLM helicase inh	L3MBTL1 block	WRN inhibitor	APEX1 inh
O=C(Cn1nc2ccccc2n1)N/N=C/c1cc([N+](=O)[O-])ccc1O	?	3%	1%	7.9µM*	-20%[57.1 µM]	-1%
CC(C)c1ccc(C(=O)COC(=O)C(O)c2ccccc2)cc1 (stereo not given)	-6%	·	·	2%	-25%	22%
CCOC(=O)c1sc2nc(CC(=O)OC)nc(NCc3ccco3)c2c1C	-12%	-28%	-16%	-13%	-23%	-10%
O=C(O)CN1C(=O)/C(=C\c2ccc(OC(=O)c3ccco3)cc2)SC1=S	-5%	·	1%	·	-16%[57.1 µM]	6%[12.4 µM]
O=C1CC2C(CCC23OCCO3)c2ccc3ccccc3c21 (stereo not given)	-10%	·	·	·	1%	·
CCN1/C(=C/c2ccc3cccc(C)c3[n+]2CC)Sc2ccccc21	40µM*	-29%	?	-11%	?	-2%
O=C(C[n+]1ccc(CCSc2ccc(F)cc2)cc1)c1ccccc1	40µM*	-6%	3%	-22%	40µM*	10%
O=C(C[N+]12CCCc3cccc(c31)CCC2)c1ccc2ccc3cccc4ccc1c2c34	45µM*	·	·	·	·	·
N#Cc1c(-c2ccc(Cl)cc2)no[n+]1[O-]	·	·	·	·	·	-4%
CCOC(=O)c1cc(-c2ccc(/C=C3/C(=O)N(c4ccc(C(=O)O)cc4)N=C3C)o2)ccc1Cl	-21%	·	-1%	·	-23%[11.6 µM]	8.4µM*
COc1ccc2nc3cc(Cl)ccc3c(NCCCN3CCN(CCCNc4c5ccc(Cl)cc5nc5ccc(OC)cc45)CC3)c2c1	·	2%	73%	·	·	?
O=C(Nc1cccnc1Cl)c1ccc(=O)oc1	20µM*	?	55%	?	?	32µM*
COc1ccc(Cn2c(=O)sc3ccccc3c2=O)cc1	13%	-8%	-8%	36%	2%	-4%
CC(C)CN(C(=O)COC(=O)c1ccc(-c2ccccc2)cc1)C1CCS(=O)(=O)C1 (stereo not given)	-8%	-9%	-5%	?	3%	-8%
CCN(c1ccc(N=Cc2c(O)n(Cc3ccc(OC)cc3)c(=O)c3ccccc23)cc1)C(C)C	-27%	-20%	-6%	?	40µM*	-8%
Cc1cc(F)ccc1-c1cc(C(=O)NC2CCCCC2)[nH]n1	·	·	·	·	0%	·
O=C(COc1cccnc1[N+](=O)[O-])Nc1cccc2ccccc12	-5%	·	·	-9%	-3%	4%
N#C/C(=C\c1cc(Br)c(O)c(Br)c1)c1nc2ccccc2c(=O)[nH]1	-26%	·	13µM*	·	·	·
COc1ccc(CC(=O)Nc2nc3ccccc3[nH]2)cc1	-2%	-4%	-11%	61%	1%	4%
Oc1ccc(/C=N/Nc2nc(-c3cccnc3)nc3ccccc23)c(O)c1	-33%	-1%	-23%	-27%	-31%	?
N#C/C(=C/c1ccc(N2CCCCCC2)o1)c1ccc(Cl)cc1	8%	?	-9%	·	-21%	14%
N#Cc1c(-c2cccs2)nc(SCc2ccc(Cl)cc2)[nH]c1=O	-24%	20%	28µM*	?	?	-15%
COc1ccc(C2=NN(c3nc(-c4ccccc4)c(CC(=O)O)s3)C(c3ccco3)C2)cc1 (stereo not given)	6%	-17%	-29%	32µM*	?	-5%
CC1C/C(=C/c2ccco2)C(=O)/C(=C/c2ccco2)C1 (stereo not given)	·	6%	-20%	3.2µM*	·	4%
Cc1cccc(N=Nc2ccc(O)c3ncccc23)c1	-6%	i	1%	20µM*	-28%	-7%
SMILES	FEN1 inhibitor	RECQ1 helicase	BLM helicase inh	L3MBTL1 block	WRN inhibitor	APEX1 inh
Cc1c2oc3c(C)ccc(C(=O)N[C@@H]4C(=O)N[C@@H](C(C)C)C(=O)N5CCC[C@@H]5C(=O)N(C)CC(=O)N(C)[C@@H](C(C)C)C(=O)O[C@H]4C)c3nc-2c(C(=O)N[C@@H]2C(=O)N[C@@H](C(C)C)C(=O)N3CCC[C@@H]3C(=O)N(C)CC(=O)N(C)[C@@H](C(C)C)C(=O)O[C@H]2C)c(N)c1=O	·	2.8µM*	-18%	·	·	?
CCC[C@@H]1C[C@@H](C(=O)N[C@@H]([C@H]2O[C@H](SC)[C@H](OP(=O)(O)O)[C@@H](O)[C@H]2O)[C@H](C)Cl)N(C)C1	·	·	·	·	·	-3%
O=C(NCCc1ccccc1)c1cc(-c2ccccc2)nc2n[nH]c(-c3ccccc3)c12	-14%	·	2%	·	·	·
N#Cc1c(NC(=O)c2ccccc2Cl)n(Cc2ccccc2)c2nc3ccccc3nc12	?	?	14µM*	10%	?	2%
CC(C)=CC[C@@H](O)C1=CC(=O)c2c(O)ccc(O)c2C1=O	·	10µM*	·	·	·	7.1µM*
CCC(=O)Oc1ccc2c(c1)CC[C@@H]1[C@@H]2CC[C@]2(C)[C@@H](OC(=O)CC)CC[C@@H]12	·	·	·	·	·	-4%
COc1cc2nc(CN3CCN(S(=O)(=O)c4ccccc4[N+](=O)[O-])CC3)[nH]c(=O)c2cc1OC	·	·	·	·	5%	·
COc1cc2c(NC3CCN(C)CC3)nc(N3CCCN(C)CC3)nc2cc1OCCOCCN(C)C	28µM*	·	·	·	·	·
Cn1c(SCC(=O)NCc2ccco2)nnc1-c1cccc(NC(=O)c2ccccc2)c1	13%	·	·	·	·	·
N=C1CCC(=N)c2c1c(O)c1ccccc1c2O	40µM*	?	32µM*	7.1µM*	32µM*	?
NCCC[C@@H](CC(=O)N[C@@H]1CCNC[C@H]1C(=O)N[C@H](CC(=O)N[C@@H](CCC(=O)O)CC(=O)O)Cc1ccccc1)NC(=O)C[C@H](CO)NC(=O)[C@@H]1CNCC[C@H]1N	·	4%	22µM*	·	·	-6%
CCOC(=O)C1=C(C)N(C[C@@H]2CC[C@@H](Cc3ccc(-c4ccccc4)cc3)O2)C(=O)NC1c1ccc(SCc2ccco2)c([N+](=O)[O-])c1 (stereo not given in full)	-24%	·	·	32µM*	?	-19%
Cc1cc(C)c2c(CC(=O)NC(C)C)coc2c1	2%	-1%	-5%	23%	-31%	2%
Cc1ccc(NC(=S)c2nc3ccccc3[nH]2)c(C)c1	-9%	4.5µM*	0%	?	2%	12%
Cc1ccc(S(=O)(=O)Nc2c(O)ccc3ccccc23)cc1	?	·	·	·	40µM*	·
COc1ccc(-n2nc(C(=O)N(C)c3cc(Cl)ccc3OC)c3c4ccccc4n(C)c3c2=O)cc1	0%	·	-5%	·	·	·
CC1(C)SC(C)(C)N(C=O)C1C(=O)O (stereo not given)	-6%	·	·	·	-8%	·
